Numbering of substitutions follows the chain as printed.

Common to all, as to test: PBM; 200 nM protein, PBS
Common to all, as to conditions: dsDNA, one strand shown

Experiment [1] concerns the target T1, NKX2-4 (Homo sapiens, UniProt Q9H2Z4 175-261, P217L).
T1 sequence: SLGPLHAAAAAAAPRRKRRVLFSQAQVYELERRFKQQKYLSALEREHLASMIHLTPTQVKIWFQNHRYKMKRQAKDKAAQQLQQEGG

For experiment [2], the target named is T2, NKX2-4 (Homo sapiens, UniProt Q9H2Z4 175-261, T231S).
T2 sequence: T1 sequence with L43P, T57S

Experiment [3] has as its target T3, NKX2-4 (Homo sapiens, UniProt Q9H2Z4 175-261).
T3 sequence: T1 sequence with L43P

Experiment [4] deals with T4, NKX2-4 (Homo sapiens, UniProt Q9H2Z4 175-261, R246Q).
T4 sequence: T1 sequence with L43P, R72Q

In the case of AGAGTGAG, the binding signal with NKX2-4 [1] was 11.5 upbm affinity estimate (log intensity, higher = more binding, comparable within an allelic series); with NKX2-4 [2], 11.6 upbm affinity estimate (log intensity, higher = more binding, comparable within an allelic series); in the experiment with NKX2-4 [3], 11.4 upbm affinity estimate (log intensity, higher = more binding, comparable within an allelic series); with NKX2-4 [4], 11.6 upbm affinity estimate (log intensity, higher = more binding, comparable within an allelic series).

Regarding CATCGCGA, the binding signal is 9.66 upbm affinity estimate (log intensity, higher = more binding, comparable within an allelic series) with NKX2-4 [1]; 9.66 upbm affinity estimate (log intensity, higher = more binding, comparable within an allelic series) in the experiment with NKX2-4 [2]; 9.73 upbm affinity estimate (log intensity, higher = more binding, comparable within an allelic series) with NKX2-4 [3]; 9.58 upbm affinity estimate (log intensity, higher = more binding, comparable within an allelic series) in the experiment with NKX2-4 [4].

Turning to ACCTGGGC, the binding signal was 9.66 upbm affinity estimate (log intensity, higher = more binding, comparable within an allelic series) with NKX2-4 [1]; 9.68 upbm affinity estimate (log intensity, higher = more binding, comparable within an allelic series) with NKX2-4 [2]; 9.7 upbm affinity estimate (log intensity, higher = more binding, comparable within an allelic series) with NKX2-4 [3]; 9.78 upbm affinity estimate (log intensity, higher = more binding, comparable within an allelic series) with NKX2-4 [4].

With GCGAGCCA, the binding signal was 9.74 upbm affinity estimate (log intensity, higher = more binding, comparable within an allelic series) with NKX2-4 [1]; 9.69 upbm affinity estimate (log intensity, higher = more binding, comparable within an allelic series) with NKX2-4 [2]; 9.69 upbm affinity estimate (log intensity, higher = more binding, comparable within an allelic series) with NKX2-4 [3]; 9.76 upbm affinity estimate (log intensity, higher = more binding, comparable within an allelic series) in the experiment with NKX2-4 [4].

Turning to ATGAGTGG, the binding signal in the experiment with NKX2-4 [1] is 12.4 upbm affinity estimate (log intensity, higher = more binding, comparable within an allelic series); in the experiment with NKX2-4 [2] it was 12.8 upbm affinity estimate (log intensity, higher = more binding, comparable within an allelic series); in the experiment with NKX2-4 [3], 12.3 upbm affinity estimate (log intensity, higher = more binding, comparable within an allelic series); in the experiment with NKX2-4 [4], 12.8 upbm affinity estimate (log intensity, higher = more binding, comparable within an allelic series).

Regarding ACTTATCC, the binding signal with NKX2-4 [1] is 11.9 upbm affinity estimate (log intensity, higher = more binding, comparable within an allelic series); with NKX2-4 [2], 12.1 upbm affinity estimate (log intensity, higher = more binding, comparable within an allelic series); with NKX2-4 [3], 11.7 upbm affinity estimate (log intensity, higher = more binding, comparable within an allelic series); with NKX2-4 [4] it was 12.1 upbm affinity estimate (log intensity, higher = more binding, comparable within an allelic series).

With CTCAAGAG, the binding signal in the experiment with NKX2-4 [1] is 12.4 upbm affinity estimate (log intensity, higher = more binding, comparable within an allelic series); with NKX2-4 [2], 12.8 upbm affinity estimate (log intensity, higher = more binding, comparable within an allelic series); with NKX2-4 [3], 12.3 upbm affinity estimate (log intensity, higher = more binding, comparable within an allelic series); with NKX2-4 [4], 13 upbm affinity estimate (log intensity, higher = more binding, comparable within an allelic series).

On to CGGAATCA, for which the binding signal in the experiment with NKX2-4 [1] was 9.89 upbm affinity estimate (log intensity, higher = more binding, comparable within an allelic series); with NKX2-4 [2], 9.89 upbm affinity estimate (log intensity, higher = more binding, comparable within an allelic series); in the experiment with NKX2-4 [3], 9.83 upbm affinity estimate (log intensity, higher = more binding, comparable within an allelic series); with NKX2-4 [4] it was 9.94 upbm affinity estimate (log intensity, higher = more binding, comparable within an allelic series).

In the case of AACTCTTG, the binding signal with NKX2-4 [1] is 11.7 upbm affinity estimate (log intensity, higher = more binding, comparable within an allelic series); in the experiment with NKX2-4 [2] it was 11.8 upbm affinity estimate (log intensity, higher = more binding, comparable within an allelic series); with NKX2-4 [3] it was 11.6 upbm affinity estimate (log intensity, higher = more binding, comparable within an allelic series); with NKX2-4 [4], 12 upbm affinity estimate (log intensity, higher = more binding, comparable within an allelic series).

For CCCAGACG, the binding signal in the experiment with NKX2-4 [1] was 9.29 upbm affinity estimate (log intensity, higher = more binding, comparable within an allelic series); in the experiment with NKX2-4 [2], 9.36 upbm affinity estimate (log intensity, higher = more binding, comparable within an allelic series); in the experiment with NKX2-4 [3], 9.37 upbm affinity estimate (log intensity, higher = more binding, comparable within an allelic series); in the experiment with NKX2-4 [4] it was 9.46 upbm affinity estimate (log intensity, higher = more binding, comparable within an allelic series).

With CAGTGACC, the binding signal in the experiment with NKX2-4 [1] is 9.77 upbm affinity estimate (log intensity, higher = more binding, comparable within an allelic series); in the experiment with NKX2-4 [2], 9.84 upbm affinity estimate (log intensity, higher = more binding, comparable within an allelic series); with NKX2-4 [3] it was 9.8 upbm affinity estimate (log intensity, higher = more binding, comparable within an allelic series); with NKX2-4 [4], 9.7 upbm affinity estimate (log intensity, higher = more binding, comparable within an allelic series).

For the sequence ATCGGTCC, the binding signal was 9.97 upbm affinity estimate (log intensity, higher = more binding, comparable within an allelic series) with NKX2-4 [1]; 9.94 upbm affinity estimate (log intensity, higher = more binding, comparable within an allelic series) in the experiment with NKX2-4 [2]; 9.85 upbm affinity estimate (log intensity, higher = more binding, comparable within an allelic series) with NKX2-4 [3]; 9.95 upbm affinity estimate (log intensity, higher = more binding, comparable within an allelic series) with NKX2-4 [4].

Take CCGGTCGC: the binding signal is 9.53 upbm affinity estimate (log intensity, higher = more binding, comparable within an allelic series) with NKX2-4 [1]; 9.41 upbm affinity estimate (log intensity, higher = more binding, comparable within an allelic series) in the experiment with NKX2-4 [2]; 9.5 upbm affinity estimate (log intensity, higher = more binding, comparable within an allelic series) with NKX2-4 [3]; 9.51 upbm affinity estimate (log intensity, higher = more binding, comparable within an allelic series) with NKX2-4 [4].

Take CAAGAGGA: the binding signal with NKX2-4 [1] is 12 upbm affinity estimate (log intensity, higher = more binding, comparable within an allelic series); with NKX2-4 [2], 12.3 upbm affinity estimate (log intensity, higher = more binding, comparable within an allelic series); in the experiment with NKX2-4 [3], 12 upbm affinity estimate (log intensity, higher = more binding, comparable within an allelic series); with NKX2-4 [4], 12.4 upbm affinity estimate (log intensity, higher = more binding, comparable within an allelic series).

Consider CGGTTCCA, for which the binding signal was 9.98 upbm affinity estimate (log intensity, higher = more binding, comparable within an allelic series) with NKX2-4 [1]; 9.95 upbm affinity estimate (log intensity, higher = more binding, comparable within an allelic series) with NKX2-4 [2]; 9.92 upbm affinity estimate (log intensity, higher = more binding, comparable within an allelic series) with NKX2-4 [3]; 10 upbm affinity estimate (log intensity, higher = more binding, comparable within an allelic series) with NKX2-4 [4].

Turning to CCGCGGTA, the binding signal with NKX2-4 [1] is 9.81 upbm affinity estimate (log intensity, higher = more binding, comparable within an allelic series); with NKX2-4 [2], 9.73 upbm affinity estimate (log intensity, higher = more binding, comparable within an allelic series); in the experiment with NKX2-4 [3], 9.75 upbm affinity estimate (log intensity, higher = more binding, comparable within an allelic series); with NKX2-4 [4] it was 9.9 upbm affinity estimate (log intensity, higher = more binding, comparable within an allelic series).

As to ATTCTTGA, the binding signal with NKX2-4 [1] is 11.5 upbm affinity estimate (log intensity, higher = more binding, comparable within an allelic series); with NKX2-4 [2], 11.7 upbm affinity estimate (log intensity, higher = more binding, comparable within an allelic series); with NKX2-4 [3], 11.2 upbm affinity estimate (log intensity, higher = more binding, comparable within an allelic series); in the experiment with NKX2-4 [4], 11.7 upbm affinity estimate (log intensity, higher = more binding, comparable within an allelic series).

Consider GTGAAGGA, for which the binding signal was 11.6 upbm affinity estimate (log intensity, higher = more binding, comparable within an allelic series) with NKX2-4 [1]; 12 upbm affinity estimate (log intensity, higher = more binding, comparable within an allelic series) with NKX2-4 [2]; 11.5 upbm affinity estimate (log intensity, higher = more binding, comparable within an allelic series) with NKX2-4 [3]; 11.6 upbm affinity estimate (log intensity, higher = more binding, comparable within an allelic series) with NKX2-4 [4].

CTCGAGTA: the binding signal in the experiment with NKX2-4 [1] was 12.3 upbm affinity estimate (log intensity, higher = more binding, comparable within an allelic series); with NKX2-4 [2] it was 12.6 upbm affinity estimate (log intensity, higher = more binding, comparable within an allelic series); with NKX2-4 [3], 12.1 upbm affinity estimate (log intensity, higher = more binding, comparable within an allelic series); with NKX2-4 [4] it was 12.6 upbm affinity estimate (log intensity, higher = more binding, comparable within an allelic series).

In the case of GAGTGTCC, the binding signal was 11.9 upbm affinity estimate (log intensity, higher = more binding, comparable within an allelic series) with NKX2-4 [1]; 12.2 upbm affinity estimate (log intensity, higher = more binding, comparable within an allelic series) with NKX2-4 [2]; 11.8 upbm affinity estimate (log intensity, higher = more binding, comparable within an allelic series) with NKX2-4 [3]; 12.2 upbm affinity estimate (log intensity, higher = more binding, comparable within an allelic series) with NKX2-4 [4].

Regarding CACGCACG, the binding signal with NKX2-4 [1] was 9.72 upbm affinity estimate (log intensity, higher = more binding, comparable within an allelic series); with NKX2-4 [2], 9.75 upbm affinity estimate (log intensity, higher = more binding, comparable within an allelic series); in the experiment with NKX2-4 [3], 9.72 upbm affinity estimate (log intensity, higher = more binding, comparable within an allelic series); with NKX2-4 [4], 9.75 upbm affinity estimate (log intensity, higher = more binding, comparable within an allelic series).

For the sequence CGGGTACG, the binding signal with NKX2-4 [1] was 9.52 upbm affinity estimate (log intensity, higher = more binding, comparable within an allelic series); in the experiment with NKX2-4 [2] it was 9.68 upbm affinity estimate (log intensity, higher = more binding, comparable within an allelic series); in the experiment with NKX2-4 [3], 9.69 upbm affinity estimate (log intensity, higher = more binding, comparable within an allelic series); with NKX2-4 [4], 9.6 upbm affinity estimate (log intensity, higher = more binding, comparable within an allelic series).

As to ACTTAGCT, the binding signal was 11.7 upbm affinity estimate (log intensity, higher = more binding, comparable within an allelic series) with NKX2-4 [1]; 11.8 upbm affinity estimate (log intensity, higher = more binding, comparable within an allelic series) in the experiment with NKX2-4 [2]; 11.5 upbm affinity estimate (log intensity, higher = more binding, comparable within an allelic series) in the experiment with NKX2-4 [3]; 11.9 upbm affinity estimate (log intensity, higher = more binding, comparable within an allelic series) with NKX2-4 [4].

The values are drawn from publication PMC11006913.
